Compound activity deposited in PubChem BioAssay by Broad Institute.
In the library only some 0.35% were active in any assay of this set; here they are far more common.
Rtt109 Vps75: inhibitors of Candida albicans Rtt109/Vps75 histone acetyltransferase. hit rate 0.16% among 330,000. purified Rtt109/Vps75, ThioGlo CoA-SH fluorescence, 4 h. inhibition, % at 34.9 µM. Q5AAJ8;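 active = inhibition of at least 50% in every replicate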
PvdQ inh: P. aeruginosa PvdQ acylase inhibition | purified PvdQ acylase, fluorescence plate reader | inhibition, % at 10 µM | hit rate 0.063% among 340,000; in the data active = inhibition above about 30%, passing the limit was not always enough;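 note: 0% = vehicle neutral wells and 100% = reference inhibitor wells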
ERAP1 inh: ERAP1 (human) enzyme inhibition; Q9NZ08; recombinant ERAP1, Leu-AMC fluorescence, 60 min; inhibition, % at 10.7 µM; hit rate 0.15% among 340,000;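 active = mean replicate inhibition of at least 30%, or all replicates individually reaching that 30% level; inactive = mean below 30% and not every replicate reaching it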;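 note: 0% = neutral control wells and 100% = L-leucinethiol positive control wells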
ERp5 block: ERp5 (human) disulfide isomerase inhibition | Q15084 | ERp5 insulin aggregation, absorbance 650 nm, 90 min | inhibition, % at 9.99 µM | hit rate 0.05% among 350,000;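 active = mean replicate inhibition above about 25%, with every replicate also reaching it, limit read from the data, passing the limit was not always enough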
Target sequence (Q15084 whole entry, looked up): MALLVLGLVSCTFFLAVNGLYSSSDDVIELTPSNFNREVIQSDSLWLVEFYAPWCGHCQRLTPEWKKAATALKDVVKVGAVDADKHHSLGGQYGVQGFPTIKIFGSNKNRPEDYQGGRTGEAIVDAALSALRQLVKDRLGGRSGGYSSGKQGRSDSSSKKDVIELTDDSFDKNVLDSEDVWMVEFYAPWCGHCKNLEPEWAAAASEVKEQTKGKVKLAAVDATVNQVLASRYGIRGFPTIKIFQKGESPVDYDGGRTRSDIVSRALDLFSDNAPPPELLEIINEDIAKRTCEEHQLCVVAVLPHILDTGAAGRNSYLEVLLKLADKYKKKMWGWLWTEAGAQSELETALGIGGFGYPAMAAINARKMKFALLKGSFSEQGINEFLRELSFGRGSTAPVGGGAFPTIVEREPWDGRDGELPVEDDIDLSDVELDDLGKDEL
PDI inh: inhibitors of human protein disulfide isomerase; P07237; PDI insulin aggregation turbidity, A650, 90 min; inhibition, % at 10 µM; hit rate 0.052% among 350,000; AID 588391;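 active = mean inhibition across replicates of 30% or more, whatever share of single replicates reach that level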
An asterisk follows results filed as active; i = inactive; . = no result shown; ! = not confirmed by another sample.

SMILES	Rtt109 Vps75	PvdQ inh	ERAP1 inh	ERp5 block	PDI inh
O=[N+]([O-])c1ccc(N2CCCCC2)cc1	-1	48*	2	-1	0
O=C(COC(=O)CCc1nc2ccccc2c(=O)[nH]1)Nc1c(Cl)cccc1C(F)(F)F	.	-14	-1	26*	3
NC(N)=N/N=C/c1ccc(OCc2ccccc2)c(OCc2ccccc2)c1	79*	0	-23	2	-2
c1ccc2c(c1)Cn1nc(Cc3nc4c(s3)CCCC4)nc1-2	5	1	.	.	17
C[C@@H]1CN([C@H](C)CO)S(=O)(=O)c2ccc(-c3cccc(C(=O)N(C)C)c3)cc2O[C@@H]1CN(C)Cc1ccc2c(c1)OCO2	.	.	-6	-3	.
COCC#Cc1cnc2c(c1)C(=O)N([C@@H](C)CO)C[C@@H](C)[C@@H](CN(C)C(=O)Cc1ccncc1)O2	.	.	-2	-8	.
O=C(NC1CCS(=O)(=O)C1)c1cccc(Br)c1 (centres undefined)	-2	41*	1	-2	1
N=c1c(C(=O)NCCc2ccccc2)cc2c(=O)n3ccccc3nc2n1CCCN1CCOCC1	-196	-27	-63	-1	2
COC(=O)Cn1c2[n+](c3ccccc31)CC(O)CS2 (centres undefined)	-3	-15	.	.	1
Cc1cccc(S(=O)(=O)N2C[C@@H](O)COC[C@@H]3O[C@@H](CC(=O)N4CCN(C)CC4)CC[C@H]32)c1	.	.	1	-7	.
Oc1cc(O)cc(C=Cc2ccc(O)c(O)c2)c1	.	.	31*	-1	.
CN(C)c1cc[n+](CC(=O)Nc2ccc(OC(F)F)cc2)cc1	-6	-14	107*	-4	23
N#CCN(N=Nc1ccccc1)c1ccccc1	-4	75*	-2	-1	-6
COCC(=O)Nc1ccc2c(c1)OC[C@@H](C)N(CC1CC1)C[C@@H](C)[C@H](OC)CN(C)C2=O	.	.	.	0	.
COc1ccc(-c2cn(CC[C@H]3CC[C@H](NC(=O)NC(C)C)[C@H](CO)O3)nn2)cc1	.	.	2	9	.
Oc1cc2c(cc1O)C1c3ccc(O)c(O)c3OCC1(O)C2 (centres undefined)	159*	10	9	1	.
CCN1/C(=C/C(C)=C/c2sc3ccccc3[n+]2CC)Sc2ccccc21	134*	-7	-3	1	6
Cc1ccc(S(=O)(=O)CCC(=O)N(CCCN2CCOCC2)c2nc3ccccc3s2)cc1	6	-13	0	1	5
CN1CCN(C(=O)C[C@@H]2C[C@@H]3c4cc(NC(=O)C5CCOCC5)ccc4O[C@@H]3[C@H](CO)O2)CC1	.	.	-1	37*	.
O=C(O)c1ccc(-c2ccc(/C=N/Nc3ccc([N+](=O)[O-])cc3)o2)cc1	50*	20	21	-1	-3
CCSc1ccc2c(c1)N(CCCN1CCN(C)CC1)c1ccccc1S2	18	0	28	4	7
CCc1nnc(NC(=O)CN2C(=O)NC3(CCCC3)C2=O)s1	5	-12	39*	-2	-1
COc1ccc(N2CCN(C(=O)CNC(=O)Cc3ccccc3)CC2)cc1	53*	4	-3	7	-1
COc1ccc(NC(=O)N(C)C[C@H]2OCc3ccccc3-c3ccccc3C(=O)N([C@H](C)CO)C[C@@H]2C)c(OC)c1	.	.	2	-6	.
Cc1ccc2nc3n(c(=O)c2c1)-c1ncccc1C(=O)NC3Cc1ccc(O)cc1 (centres undefined)	.	.	2	-6	37*
SMILES	Rtt109 Vps75	PvdQ inh	ERAP1 inh	ERp5 block	PDI inh
O=C(NC1CCCCCC1)c1ccc(Br)o1	-13	-7	2	0	6
COc1ccccc1-c1cnc2c(c1)C(=O)N([C@@H](C)CO)C[C@@H](C)[C@H](CN(C)Cc1cccc(F)c1)O2	.	.	-2	2	.
CCOc1c(Cl)cc(CNc2ccc(N3CCCC3)cc2)cc1OC	2	-17	-2	3	-9
C/C=C/c1ccc([C@H]2[C@@H](CO)N(C(C)=O)[C@H]2CN(CCOC)C(C)=O)cc1	.	.	-1	3	.
Cc1cc(OCc2ccc(C(=O)NN=C3CCCC3)cc2)ccc1Cl	56*	5	0	4	-1
COc1ccc2c3c(n(C)c2c1)[C@H](CO)N(C(=O)Nc1ccc(F)cc1)CC31CN(S(=O)(=O)c2cccc(C)c2)C1	.	.	.	-1	.
CCN1CCN(Cc2c(O)ccc3c(C)cc(=O)oc23)CC1	-1	8	33*	4	3
O=C(C[C@H]1CC[C@H]2[C@@H](COC[C@@H](O)CN2S(=O)(=O)c2ccccc2)O1)NCCN1CCCCC1	.	.	0	-2	.
COCCCn1c(C(=O)NCCN2CCOCC2)cc2c(=O)n3ccccc3nc21	i	0	42*	-6	-9
C[C@@H]1CN([C@H](C)CO)C(=O)c2cc(NC(=O)Nc3ccc4c(c3)OCO4)ccc2O[C@@H]1CN(C)S(=O)(=O)c1ccc(Cl)cc1	.	.	-2	2	.
CC(C)NC(=O)N1[C@@H]2c3cccc(=O)n3C[C@@H]2[C@@H](CO)[C@@H]1C(=O)N1CCc2ccccc2C1	.	.	2	7	.
Cc1noc(C)c1NC(=O)N(C)C[C@H]1Oc2ccc(NC(=O)c3ccncc3)cc2C(=O)N([C@H](C)CO)C[C@@H]1C	6	-13	4	28*!	12
Cn1c(CCC(=O)Nc2ccc(S(C)(=O)=O)cc2)nc2cc(S(=O)(=O)N3CCOCC3)ccc21	25	5	3	7	2
C[C@@H]1CN([C@H](C)CO)C(=O)Cc2cc(NS(=O)(=O)c3ccc(F)cc3)ccc2O[C@H]1CN(C)CC1CCCCC1	.	.	1	2	.
CCCN(C[C@H]1[C@H](c2ccccc2)[C@@H](CO)N1C(C)=O)C(=O)NC(C)C	.	.	-4	-1	.
CN1C(=O)c2cc(NS(C)(=O)=O)ccc2OC[C@@H]2O[C@@H](CC(=O)N3CCOCC3)CC[C@@H]21	.	.	2	0	.
C/C=C/n1ccnc1CC(O)(c1ccccc1)c1ccc(C)cc1 (centres undefined)	60*	-3	.	0	-3
O=C(CCS(=O)(=O)c1ccccc1)N(CCCN1CCOCC1)c1nc2ccccc2s1	3	-13	2	-8	38*
C[C@@H]1CN([C@@H](C)CO)C(=O)c2cc(NC(=O)CCCN(C)C)ccc2O[C@@H]1CN(C)C(=O)NC1CCCCC1	.	.	0	-5	.
CN(C)CC(=O)Nc1ccc2c(c1)[C@H]1C[C@@H](CC(=O)N3CCN(C)CC3)O[C@@H](CO)[C@H]1O2	.	.	1	0	.
COc1ccc(S(=O)(=O)N(C)C[C@@H]2OCCCC[C@H](C)Oc3ccc(NS(=O)(=O)c4ccc(C)cc4)cc3C(=O)N([C@H](C)CO)C[C@H]2C)cc1	.	.	1	-1	.
CN(C)C(=O)C[C@@H]1C[C@@H]2c3cc(NS(C)(=O)=O)ccc3O[C@@H]2[C@H](CO)O1	.	.	1	77*	.
Cc1cc(C(=O)N2CCCC(CNS(=O)(=O)c3cccs3)C2)nn1C (centres undefined)	2	1	1	0	-2
O=C1ON=C(c2ccccc2[N+](=O)[O-])/C1=C/c1cccc([N+](=O)[O-])c1O	2	-13	65*	4	-1
